According to PubChem BioAssay AID1159580 (chemical genetic matrix, 2015):
Hit rate of the full screen: of about 5,500 compounds, about 2,000 (36%) were called active. About 18% were inconclusive and are not listed. Rule as the data show it: active = normalized growth mostly below about 0.91 (no sharp cut-off); inconclusive = no clear call, values can overlap the other calls; inactive = mostly above about 0.92. This is one part of the list.

Experiment: chemical genetic growth profiling, strain panel (AID 1159580);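 also: tested at 20 µM; growth read once vehicle control cultures reached saturation at 30 °C; 1 = growth at the plate median or of vehicle wells; lower values mean less growth of the strain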
Conditions: growth OD

Measured: normalized growth

COP(N)(=O)SC (configuration not stated)
inactive: S. cerevisiae deletion strains, locus YJR075W, strain HOC1, hits give low values 1.01 | S. cerevisiae deletion strains, locus YKL009W, strain mrt4, hits give low values 1 | S. cerevisiae deletion strains, locus YKL068W, hits give low values 0.999 | S. cerevisiae deletion strains, locus YKL085W, strain MDH1 (second series), hits give low values 1 | S. cerevisiae deletion strains, locus YKL085W, strain MDH1, hits give low values 1 | S. cerevisiae deletion strains, locus YKL160W, strain elf1, hits give low values 0.995 | S. cerevisiae deletion strains, locus YKL190W, strain CNB1, hits give low values 1 | S. cerevisiae deletion strains, locus YKR001C, strain vps1, hits give low values 1.03 | S. cerevisiae deletion strains, locus YKR026C, strain gcn3, hits give low values 0.995 | S. cerevisiae deletion strains, locus YKR091W, strain srl3, hits give low values 1 | S. cerevisiae deletion strains, locus YLL001W, strain dnm1, hits give low values 0.981 | S. cerevisiae deletion strains, locus YLL026W, hits give low values 0.996 | S. cerevisiae deletion strains, locus YLL041C, strain sdh2, hits give low values 1 | S. cerevisiae deletion strains, locus YLR027C, strain aat2, hits give low values 0.999 | S. cerevisiae deletion strains, locus YLR039C, strain RIC1, hits give low values 1.04 | S. cerevisiae deletion strains, locus YLR058C, strain SHM2, hits give low values 1.01 | S. cerevisiae deletion strains, locus YLR102C, strain apc9, hits give low values 1.02 | S. cerevisiae deletion strains, locus YLR113W, strain HOG1, hits give low values 0.963 | S. cerevisiae deletion strains, locus YLR221C, strain rsa3, hits give low values 0.991 | S. cerevisiae deletion strains, locus YLR258W, strain gsy2, hits give low values 1.01 | S. cerevisiae deletion strains, locus YLR262C, strain YPT6 (second series), hits give low values 1.01 | S. cerevisiae deletion strains, locus YLR262C, strain YPT6, hits give low values 1.02 | S. cerevisiae deletion strains, locus YLR268W, strain sec22, hits give low values 1.01 | S. cerevisiae deletion strains, locus YLR320W, strain mms22, hits give low values 1.01 | S. cerevisiae deletion strains, locus YLR330W, strain CHS5, hits give low values 1 | S. cerevisiae deletion strains, locus YLR342W, strain FKS1 (second series), hits give low values 1.03 | S. cerevisiae deletion strains, locus YLR342W, strain FKS1, hits give low values 1.01 | S. cerevisiae deletion strains, locus YLR357W, strain rsc2, hits give low values 1.02 | S. cerevisiae deletion strains, locus YLR370C, strain arc18, hits give low values 1.01 | S. cerevisiae deletion strains, locus YLR371W, strain rom2, hits give low values 1.02 | S. cerevisiae deletion strains, locus YLR384C, strain iki3, hits give low values 1 | S. cerevisiae deletion strains, locus YLR418C, strain cdc73, hits give low values 1.01 | S. cerevisiae deletion strains, locus YML016C, strain PPZ1, hits give low values 0.992 | S. cerevisiae deletion strains, locus YML032C, strain rad52, hits give low values 1.03 | S. cerevisiae deletion strains, locus YML120C, strain ndi1, hits give low values 1 | S. cerevisiae deletion strains, locus YML124C, strain tub3, hits give low values 1.01 | S. cerevisiae deletion strains, locus YMR058W, strain fet3, hits give low values 1.01 | S. cerevisiae deletion strains, locus YMR078C, strain ctf18, hits give low values 1.02 | S. cerevisiae deletion strains, locus YMR125W, strain sto1, hits give low values 1.01 | S. cerevisiae deletion strains, locus YMR129W, hits give low values 0.992 | S. cerevisiae deletion strains, locus YMR205C, strain PFK2, hits give low values 1.02 | S. cerevisiae deletion strains, locus YMR223W, strain ubp8, hits give low values 1.02 | S. cerevisiae deletion strains, locus YMR231W, strain pep5, hits give low values 1.01 | S. cerevisiae deletion strains, locus YMR263W, strain SAP30, hits give low values 0.994 | S. cerevisiae deletion strains, locus YMR307W, strain GAS1, hits give low values 1.02 | S. cerevisiae deletion strains, locus YNL067W, strain RPL9B, hits give low values 0.99 | S. cerevisiae deletion strains, locus YNL071W, strain lat1, hits give low values 1 | S. cerevisiae deletion strains, locus YNL128W, strain TEP1, hits give low values 0.991 | S. cerevisiae deletion strains, locus YNL153C, strain GIM3, hits give low values 0.996 | S. cerevisiae deletion strains, locus YNL183C, strain NPR1, hits give low values 0.985 | S. cerevisiae deletion strains, locus YNL209W, strain ssb2, hits give low values 1 | S. cerevisiae deletion strains, locus YNL233W, strain BNI4, hits give low values 0.992 | S. cerevisiae deletion strains, locus YNL248C, strain rpa49, hits give low values 0.969 | S. cerevisiae deletion strains, locus YNL250W, strain rad50, hits give low values 1.01 | S. cerevisiae deletion strains, locus YNL271C, strain bni1, hits give low values 1.01 | S. cerevisiae deletion strains, locus YNL298W, strain CLA4, hits give low values 1.02 | S. cerevisiae deletion strains, locus YNL307C, strain MCK1, hits give low values 1.03 | S. cerevisiae deletion strains, locus YNL322C, strain KRE1 (second series), hits give low values 1 | S. cerevisiae deletion strains, locus YNL322C, strain KRE1, hits give low values 0.999 | S. cerevisiae deletion strains, locus YNR049C, strain mso1, hits give low values 0.996 | S. cerevisiae deletion strains, locus YNR052C, strain pop2, hits give low values 1.02 | S. cerevisiae deletion strains, locus YOL006C, strain TOP1, hits give low values 1.03 | S. cerevisiae deletion strains, locus YOL012C, strain htz1 0.95 | S. cerevisiae deletion strains, locus YOL147C, strain pex11, hits give low values 1.02 | S. cerevisiae deletion strains, locus YOR001W, strain rrp6, hits give low values 0.979 | S. cerevisiae deletion strains, locus YOR061W, strain CKA2, hits give low values 0.994 | S. cerevisiae deletion strains, locus YOR069W, strain VPS5, hits give low values 1 | S. cerevisiae deletion strains, locus YOR070C, strain gyp1, hits give low values 1.01 | S. cerevisiae deletion strains, locus YOR080W, strain dia2, hits give low values 1 | S. cerevisiae deletion strains, locus YOR083W, strain WHI5, hits give low values 0.999 | S. cerevisiae deletion strains, locus YOR106W, strain vam3, hits give low values 0.993 | S. cerevisiae deletion strains, locus YOR136W, strain idh2, hits give low values 1.01 | S. cerevisiae deletion strains, locus YOR144C, strain elg1, hits give low values 1.01 | S. cerevisiae deletion strains, locus YOR184W, strain ser1, hits give low values 1.03 | S. cerevisiae deletion strains, locus YOR231W, strain MKK1, hits give low values 1.05 | S. cerevisiae deletion strains, locus YOR265W, strain rbl2, hits give low values 1.01 | S. cerevisiae deletion strains, locus YOR270C, strain vph1, hits give low values 0.987 | S. cerevisiae deletion strains, locus YOR290C, strain snf2, hits give low values 1 | S. cerevisiae deletion strains, locus YOR316C, strain cot1, hits give low values 1.01 | S. cerevisiae deletion strains, locus YPL051W, strain arl3, hits give low values 1 | S. cerevisiae deletion strains, locus YPL055C, strain LGE1, hits give low values 0.984 | S. cerevisiae deletion strains, locus YPL078C, strain atp4, hits give low values 0.986 | S. cerevisiae deletion strains, locus YPL106C, strain sse1, hits give low values 1 | S. cerevisiae deletion strains, locus YPL240C, strain hsp82, hits give low values 1 | S. cerevisiae deletion strains, locus YPL241C, strain CIN2, hits give low values 0.994 | S. cerevisiae deletion strains, locus YPL256C, strain CLN2, hits give low values 1.06 | S. cerevisiae deletion strains, locus YPR119W, strain clb2, hits give low values 1.01 | S. cerevisiae deletion strains, locus YPR141C, strain kar3, hits give low values 1.01 | S. cerevisiae deletion strains, locus YPR163C, strain tif3, hits give low values 1.02 | S. cerevisiae deletion strains, locus YPR167C, strain met16, hits give low values 1.01 | S. cerevisiae deletion strains, strain wtn01, hits give low values 1.01 | S. cerevisiae strains, strain wild type, hits give low values 0.996
